{"source": "PubChem BioAssay (NCI)", "note": "About 83,000 compounds went through this panel and 20% of them were active in at least one assay; those are over-represented in the sample as a whole.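 48-hour exposure, single concentration, 96-well plates; percent growth endpoint where 0 means no net growth. Active: below 10.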 A number with no mark means an inactive call. Calls of active or inactive are those of the source.", "data": [{"tested_on": "MDA-MB-468 breast", "experiment": "NCI-60 one-dose screen, 48 h (100 = growth as untreated, 0 = no growth, -100 = all killed)", "details": "10 µM unless noted", "values": [{"smiles": "CN1C(=O)N(C)C2NC(N/N=C/c3ccccc3)=NC21", "note": "(stereo not given)", "growth": "95.9%"}, {"smiles": "N#Cc1nc(-c2ccc(Cl)cc2)oc1S(=O)(=O)N1CCN(c2ccc(F)cc2)CC1", "growth": "105%"}, {"smiles": "CN(C)c1cccc2c(S(=O)(=O)/N=C(\\N)Nc3nc4ccccc4s3)cccc12", "growth": "-8.02% (active)"}, {"smiles": "CNC(=O)Cc1nc(-c2cccc(NS(=O)(=O)c3c(F)cccc3F)c2F)c(-c2ccnc(Nc3ccccc3)n2)s1", "growth": "104%"}, {"smiles": "O=C1CCCCCCCCC(O)C(O)CCCC(c2cccs2)O1", "note": "(stereo not given)", "growth": "95.5%"}, {"smiles": "CC(C)(C)c1[nH]nc2c1C(c1cc3ccccc3[nH]c1=O)Nc1cc(C(=O)OCc3ccccc3)ccc1N2", "note": "(stereo not given)", "growth": "43.7%"}, {"smiles": "COc1ccc(C(Cc2ccccc2)NCCN2CCOCC2)cc1", "note": "(stereo not given)", "growth": "99.6%"}, {"smiles": "Nc1nc(Cl)c2ncn(Cc3cc4c(cc3I)OCO4)c2n1", "growth": "7.98% (active)"}, {"smiles": "COc1cc(NC(N)=NCC(C)(C)COc2ccc(C(F)(F)F)cc2)cnc1C#N", "growth": "19.6%"}, {"smiles": "CCCCCCNC(=O)Oc1ccc(/C(=C(\\C)c2ccccc2)c2ccc(OCCN3CCCCC3)cc2)cc1", "growth": "64.2%"}, {"smiles": "O=S(=O)(NCCCNc1nccc(-c2c(-c3cccc(F)c3)nc3occn23)n1)c1ccc(F)cc1", "growth": "26.7%"}, {"smiles": "Cn1cc(Nc2nccc(-c3ccc(N4CCCC4)c(C#N)c3)n2)cn1", "growth": "61.8%"}, {"smiles": "CC(=O)O[C@H]1C(=O)[C@@]2(C)C([C@H](OC(=O)c3ccccc3)[C@]3(O)C[C@H](OC(=O)[C@H](O)[C@@H](NC(=O)c4ccccc4)c4ccccc4)C(C)=C1C3(C)C)[C@]1(OC(C)=O)CO[C@@H]1C[C@@H]2O", "note": "(stereo not given in full)", "growth": "-11.7% (active)"}, {"smiles": "COc1ccc(-c2nnc(SCC(=O)Nc3ccc(C(=O)/C=C/c4cc(OC)c(OC)c(OC)c4)cc3)n2-c2ccccc2)cc1OC", "growth": "-14.2% [100 µM] (active)"}, {"smiles": "COc1ccc(/C=C/C(=O)C(=O)/C=C/c2ccc(OC)c(OC)c2)cc1OC", "growth": "20.1%"}, {"smiles": "CC1(C)CC[C@]2(C(=O)NCC#CCN3CCOCC3)CC[C@]3(C)C(=CC[C@@H]4[C@@]5(C)Cc6c([nH]c7ccccc67)C(C)(C)[C@@H]5CC[C@]43C)[C@@H]2C1", "growth": "90.8%"}, {"smiles": "O=C1C(Cl)=C(Cl)C(Cl)(Cl)C(Cl)C1(Cl)Cl", "note": "(stereo not given)", "growth": "115%"}, {"smiles": "COc1cccc(-c2nc3sccn3c2-c2ccnc(NCCNS(=O)(=O)c3ccccc3)c2)c1", "growth": "16.2%"}, {"smiles": "Nc1[nH]n2cc(-c3ccc(F)cc3)nc2c1N=Nc1ccc(S(N)(=O)=O)cc1", "growth": "83.4%"}, {"smiles": "CC1=CC2C(C(O)CC3(C)C2CC(C)C32OCOC23COCO3)C2(C)C/C(=C/O)C(=O)C=C12", "note": "(stereo not given)", "growth": "-16.2% (active)"}, {"smiles": "Cn1cc(-c2noc(-c3cn(C)c4ncc(F)cc34)n2)c2cc(Br)ccc21", "growth": "61.3%"}, {"smiles": "CCC(C)N(CCNc1cc(OC)cc2cccnc12)CC(C)C", "note": "(stereo not given)", "growth": "-52.5% (active)"}, {"smiles": "Cn1cc(-c2nn3cc(-c4cccnc4)nc3s2)c2ccccc21", "growth": "-2.67% (active)"}, {"smiles": "CCN(CC)CCCC(C)N=C(C1=C(C(=NC(C)CCCN(CC)CC)c2cccc(OC)c2)C(=O)NC1=O)c1cccc(OC)c1", "note": "(stereo not given)", "growth": "-50.4% (active)"}, {"smiles": "C/C(=N/O)c1ccc(NC(=O)Cn2nc(-c3ccc(Cl)cc3)nc2N)cc1", "growth": "100%"}, {"smiles": "COc1ncc(-c2ccc3nc(N)n(-c4ccccc4C(F)(F)F)c(=O)c3c2)cc1S(=O)(=O)Nc1ccc(F)cc1F", "growth": "-37.3% (active)"}, {"smiles": "O=C(N/N=C/c1ccc(Cl)cc1)c1[nH]c2ccc(Cl)cc2c1-c1ccccc1", "growth": "33.7%"}, {"smiles": "O=c1oc2ccccc2cc1C1=NN=C(SCc2ccccc2)SC1", "growth": "118%"}, {"smiles": "CCN(CC)CCN1C(=O)c2c(c3c4ccccc4[nH]c3c3ccc4ccccc4c23)C1=O", "growth": "79.5%"}, {"smiles": "CCCCCCCCN=C(NCCCCCCCC)SCc1cccc2ccccc12", "growth": "-93.9% (active)"}, {"smiles": "COc1cc(-c2ccc(-c3ccc(C(=N)N)nc3)s2)cc(OC)c1OC", "growth": "22.4%"}, {"smiles": "CCn1cc(CNc2ccc(C(=O)Nc3cc4cc(OC)c(OC)cc4c(C)n3)cc2)cn1", "growth": "41.8%"}, {"smiles": "CC(C)=CCc1cc(O)cc2c1OC(C=C(C)C)C1=C2C(=O)C2=C(NCCS2(=O)=O)C1=O", "note": "(stereo not given)", "growth": "-27% (active)"}, {"smiles": "COc1cc(OC)c2cc(C(=O)c3ccc(C#N)cc3)c(=O)oc2c1", "growth": "94.1%"}, {"smiles": "COc1ccc(-c2csc(NC(=O)CN3CCN(c4cc5c(cc4F)c(=O)c(C(=O)O)cn5C4CC4)CC3)n2)cc1", "growth": "-0.675% (active)"}, {"smiles": "Cc1cc(C)cc(NC2=C(Cl)C(=O)c3nc(C)ccc3C2=O)c1", "growth": "-75.8% (active)"}, {"smiles": "Cn1c(NCCc2ccc(O)c(O)c2)nc2c1c(=O)n(Cc1ccc(Cl)cc1)c(=O)n2C", "growth": "19.4%"}, {"smiles": "Nc1ccc(-c2cccs2)cc1NC(=O)c1ccc(CCCC(=O)Nc2ccc(C3CC3N)cc2)cc1", "note": "(stereo not given)", "growth": "69.6%"}, {"smiles": "CC(C)(C)n1cc(-c2ccnc(NCCCNS(=O)(=O)c3ccc(F)cc3)c2)c(-c2cccc(F)c2)n1", "growth": "53.2%"}, {"smiles": "O=C(NCc1cn(Cc2cccc(Oc3ccccc3)c2)nn1)c1cccnc1Nc1ccc(F)cc1", "growth": "33.5%"}]}]}
